From PubChem BioAssay AID1159580 (chemical genetic matrix, 2015)
In all, about 5,500 compounds went through this assay and about 2,000 (36%) were called active. Inconclusive results (about 18%) are left out. No stated cut-off is given here; in the data, active means normalized growth mostly below about 0.91 (no sharp cut-off); inconclusive means no clear call, values can overlap the other calls; inactive means mostly above about 0.92. The list shows a part of the results.

Test: chemical genetic growth profiling, strain panel (AID 1159580);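 further: tested at 20 µM; growth read once vehicle control cultures reached saturation at 30 °C; 1 = growth at the plate median or of vehicle wells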
Conditions: S. cerevisiae deletion strains, growth OD

Measured: normalized growth

N[C@H](C(=O)O)[C@H](O)C(=O)O
inactive: locus YAL013W, strain DEP1, stronger effect = lower value 0.972 | locus YAL040C, strain CLN3, stronger effect = lower value 0.965 | locus YCL061C, strain MRC1 (second series), stronger effect = lower value 0.994 | locus YDR150W, strain NUM1, stronger effect = lower value 1 | locus YDR363W, strain ESC2, stronger effect = lower value 0.987 | locus YER002W, strain NOP16, stronger effect = lower value 1 | locus YMR307W, strain GAS1, stronger effect = lower value 0.992 | locus YNL153C, strain GIM3, stronger effect = lower value 0.989 | locus YNL175C, strain NOP13, stronger effect = lower value 1.01 | locus YNL197C, strain WHI3, stronger effect = lower value 0.996 | locus YNL224C, strain SQS1, stronger effect = lower value 0.983 | locus YOR083W, strain WHI5 (second series), stronger effect = lower value 1.06 | locus YPL241C, strain CIN2, stronger effect = lower value 0.992
